Compound activity as filed in PubChem BioAssay.
Shown are actives, neighbours in structure and some others; about 5.3% of the full set was active somewhere.
BAZ2B block: blocks human BAZ2B; 360,000 compounds, 4.4% hits; AlphaScreen BAZ2B-H3K14Ac peptide displacement; Potency, µM (top dose mostly 114 µM), inactives show at the highest dose activity change, negative = inhibition, hits mostly inhibitors; Q9UIF8; note: potency is the fitted concentration of half-maximal effect; % is set by controls: 0 for no effect and ±100 for the full control effect; nearly all actives have a fitted effect of over 60% in size
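Compounds, titrated to a top concentration of 110 uM, were incubated 30 min at room temperature with preformed BAZ2B/acetyl-K14 H3 peptide complex (50 nM each). Proximity signal was measured by AlphaScreen after 20 min with beads.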
HP1b binding inh: inhibitors of HP1-beta chromodomain binding to methylated histone tails; Potency, µM (top dose mostly 114 µM), without a hit: at the top dose activity change, negative = inhibition, hits mostly inhibitors; AlphaScreen HP1-beta / biotin-H3K9me3 peptide binding; AID 540317; 390,000 compounds, 0.56% hits; note: potency is the fitted concentration of half-maximal effect; nearly all actives have a fitted effect of over 70% in size
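Compound inhibition of the preformed complex between 50 nM HP1-beta and 50 nM biotinylated H3K9me3 peptide was read by AlphaScreen. Buffer was PBS pH 7.4 with 0.01% Tween-20. Incubations ran 30 min at room temperature, with 10 ug/mL donor/acceptor beads.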
Six1-Eya2 blk: inhibitors of human Six1/Eya2 interaction. activity change, % (concentration not given with the values). Q15475+O00167. 360,000 compounds, 0.56% hits. AlphaScreen GST-Six1/His-Eya2 binding, biochemical; active compounds read low; in the data active = activity change below about -65%; inconclusive = mostly about -30% to -63%; note: % is set by controls: 0 for no effect and ±100 for the full control effect
Target sequence (O00167 whole entry, looked up): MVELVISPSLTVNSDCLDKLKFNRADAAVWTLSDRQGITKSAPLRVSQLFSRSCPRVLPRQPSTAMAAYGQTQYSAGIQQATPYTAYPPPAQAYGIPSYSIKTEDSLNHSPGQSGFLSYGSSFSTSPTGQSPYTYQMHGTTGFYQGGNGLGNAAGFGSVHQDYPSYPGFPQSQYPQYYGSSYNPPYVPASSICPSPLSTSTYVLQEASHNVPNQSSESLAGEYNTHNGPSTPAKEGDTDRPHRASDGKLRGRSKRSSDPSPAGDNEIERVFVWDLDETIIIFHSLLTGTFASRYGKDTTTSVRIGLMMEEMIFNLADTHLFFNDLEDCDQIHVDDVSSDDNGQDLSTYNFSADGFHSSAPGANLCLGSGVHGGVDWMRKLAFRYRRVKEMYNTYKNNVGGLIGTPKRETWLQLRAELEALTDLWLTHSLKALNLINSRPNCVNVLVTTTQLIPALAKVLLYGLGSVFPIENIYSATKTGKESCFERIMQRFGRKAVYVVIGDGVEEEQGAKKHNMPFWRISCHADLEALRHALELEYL
Target sequence (Q15475 whole entry, looked up): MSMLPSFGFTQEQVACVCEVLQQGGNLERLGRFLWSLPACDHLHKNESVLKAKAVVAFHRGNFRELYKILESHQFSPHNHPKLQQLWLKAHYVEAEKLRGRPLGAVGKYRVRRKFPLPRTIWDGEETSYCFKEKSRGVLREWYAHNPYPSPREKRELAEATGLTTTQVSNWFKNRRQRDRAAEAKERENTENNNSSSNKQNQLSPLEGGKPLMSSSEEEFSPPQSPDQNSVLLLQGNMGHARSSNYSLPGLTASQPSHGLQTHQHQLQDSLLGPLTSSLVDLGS
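AlphaScreen luminescence read after one hour at 37 °C in darkness. Pin-transferred compounds met GST-Six1 and His-Eya2 protein (5X stock 250 nM/500 nM) plus glutathione donor and Ni-chelate acceptor beads (5X, 50 ug/mL).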
CtBP-E1A inh: inhibitors of CtBP/E1A interaction | AlphaScreen GST-E1A/His-CtBP binding, 1536-well; active compounds read low | activity change, % (test concentration not listed) | 340,000 compounds, 0.49% hits | AID 651724; in the data active = activity change below about -65%; inconclusive = mostly about -30% to -63%; note: % is set by controls: 0 for no effect and ±100 for the full control effect
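Protein mix (5X: 125 nM each GST-E1A, His-CtBP) was incubated with pinned compound 2 h at 37 deg C in dark, in 50 mM Tris pH 8.0 buffer with 300 mM NaCl. Glutathione donor and nickel acceptor beads followed; AlphaScreen signal read after 1 h.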
JMJD2A Tudor inh: JMJD2A Tudor domain (human) inhibition. O75164. AlphaScreen JMJD2A-Tudor / H3K4me3 peptide binding. Potency, µM (series often up to 114 µM), inactives show at the top dose activity change, negative = inhibition, most hits filed as inhibitors. 390,000 compounds, 4.4% hits. AID 504339; note: potency is the fitted concentration of half-maximal effect; % is set by controls: 0 for no effect and ±100 for the full control effect; nearly all actives have a fitted effect of over 50% in size
TDP1 block: TDP1 (human) enzyme inhibition; Q9NUW8; Potency, µM (titrated, usually from 130 µM), for inactives: top-dose activity change, negative = inhibition, hits mostly inhibitors; 350,000 compounds, 0.28% hits; AID 485290; recombinant TDP1, AlphaScreen DNA substrate cleavage; note: potency is the fitted concentration of half-maximal effect; % is set by controls: 0 for no effect and ±100 for the full control effect; nearly all actives have a fitted effect of over 40% in size
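Signal: AlphaScreen proximity between streptavidin donor and anti-FITC acceptor beads on intact substrate. Reaction: Tdp1 1 nM, substrate 15 nM final, 5 min RT after 15 min compound preincubation.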
* = called active by the depositor; ? = inconclusive; . = no result shown; ! = not confirmed by another sample; [ ] = remark or other dose. Unless noted, calls come from the whole dose curve; as a rule, active = well fitted inhibition curve with a large enough effect; inconclusive = small, poorly fitted or top-dose-only effect; inactive = no such curve, though single readings can be large or run the other way.

SMILES	BAZ2B block	HP1b binding inh	Six1-Eya2 blk	CtBP-E1A inh	JMJD2A Tudor inh	TDP1 block
Cc1sc(N/N=C/c2ccco2)nc1-c1ccccc1	?	-19.6%	-4.8	.	?	7.7%
Cc1ccc(N(C)C)cc1	.	.	.	.	.	-2.5%
COC(=O)c1ccc(N2NC(=O)/C(=C/c3ccc(-c4ccc(Cl)c(C(=O)O)c4)o3)C2=O)cc1	50.1µM*	?	-25.8	2.6	56.2µM*	.
CCC(=O)N1c2nc(C(C)C)nn2C2(CCCCC2)[C@@H]2CCCC[C@@H]21	-3.2%	38.1%	.	.	-13.6%	0.5%
O=C(CSc1nnc(-c2ccncc2)n1Cc1ccccc1)Nc1nccs1	14.5%[57.1 µM]	0.8%	2.5	-1.9	89.1µM*	3.0%
CCOC(=O)c1cc(NC(=O)c2ccc(F)cc2)c(=O)n2c1oc1ccc(Cl)cc12	36.5%	56.0%	.	.	-3.1%	1.1%
Cc1ccc(NC(=O)N2CCc3c([nH]c4ccccc34)C2c2ccccc2F)c(Cl)c1 (stereo not drawn)	-36.7%	14.5%	.	.	-32.1%	8.5%
CCOc1cc(/C=C2\N=C(SCC)SC2=O)cc([N+](=O)[O-])c1OC(C)=O	12.6µM*	?	-1.5	-10.1	?	0.9%
Cn1c(=O)c2c(nc(SCc3cccnc3)n2Cc2ccccc2)n(C)c1=O	-8.3%	22.4%	-8.1	-8.4	35.5µM*	5.9%
COc1ccc(C2Nc3ccccc3C(=O)N2Cc2cccnc2)cc1COc1ccc(NC(C)=O)cc1 (stereo not drawn)	.	.	.	.	56.2µM*	5.7%
CCN1CCN(c2ccc(S(=O)(=O)N3CCCCC3)cc2NC(=O)/C=C/c2ccc([N+](=O)[O-])cc2)CC1	?	?	-7.8	?	?	-10.6%[0.505 µM]
Cc1ccc(NC(=O)NCCc2c(C)nn(C)c2C)cc1Cl	-19.1%	18.6%	.	.	-15.6%	-1.2%
Cc1[nH]n(-c2ccccc2)c(=O)c1C(c1cc(Cl)ccc1O)c1c(C)[nH]n(-c2ccccc2)c1=O	?	?	.	.	44.7µM*	-7.5%[12.3 µM]
S=c1[nH]nc(COc2ccccc2)n1/N=C/c1ccccn1	13.4%	-12.6%	2.7	7.5	3.98µM*	3.5%
Cc1cc(C)cc(N2CC(c3nc(-c4ccccc4C)no3)CC2=O)c1 (stereo not drawn)	4.7%	76.3%	.	.	23.0%	-3.2%
Fc1cccc(-c2n[nH]c(=S)n2-c2ccccc2)c1	-35.6%	-22.5%	3.5	.	7.94µM*	.
C[C@@](N)(C(=O)O)c1ccc(P(=O)(O)O)cc1	.	.	.	.	.	10.3%[56.1 µM]
N[C@@H](Cc1cc(I)c(Oc2ccc(O)c(I)c2)c(I)c1)C(=O)O	50.1µM*!	-21.3%	-7.6	-17.6	-24.1%	0.0%
COc1cc(/C=C2\SC(=S)N(CCC(=O)Nc3ccccc3)C2=O)cc(OC)c1OC	?	31.5%	-9.3	-8.1	-18.9%[57.1 µM]	2.4%
CCOC(=O)C(CCc1ccccc1)NC(C)C(=O)N1Cc2cc(OC)c(OC)cc2CC1C(=O)O (stereo not drawn)	.	.	.	.	.	8.2%
O=C(Nc1ccc(F)cc1F)N1CCN(c2ncccn2)CC1	-5.7%	24.6%	6.2	-0.5	-7.5%	4.3%
O=C(O)Cn1c(-c2ccccn2)nc2ccccc21	3.0%[57.1 µM]	13.5%	-1.8	.	50.1µM*	.
CC1(C(O)(C#CC[N+]2(C)CCCCC2)c2ccccc2)CCCC1 (stereo not drawn)	?	?	-2.3	1.7	?	4.8%
COc1ccccc1C1CCN(c2ccc(CO)cc2[N+](=O)[O-])CC1	?	?	-11.2	-22.3	56.2µM*	6.3%
COc1ccc(CN2CCN(Cc3c[nH]c4ccccc34)CC2)cc1OC	.	.	4.0	-28.3	.	.
SMILES	BAZ2B block	HP1b binding inh	Six1-Eya2 blk	CtBP-E1A inh	JMJD2A Tudor inh	TDP1 block
N#C/C(=N\Nc1ccc(Cl)cc1)C(=O)c1ccsc1	25.1µM*	?	-1.9	14.4	?	7.1%
Cc1coc2cc3oc(=O)c(CCC(=O)NCc4ccccc4Cl)c(C)c3cc12	-2.1%	17.3%	.	.	-17.7%	0.0%
O=c1[nH]cnc2c1N1CCC2CC1	?	10.0%	-17.2	-7.4	28.2µM*	2.0%
CCn1c2ccccc2c2cc(CN3CCN(Cc4ccccc4C)CC3)ccc21	56.2µM*	?	.	.	5.62µM*	-4.8%[12.3 µM]
CCCN(C(=O)CCc1nc(-c2ccccc2F)no1)c1ccc(CC)cc1	107.6%	120.9%	.	.	72.9%	-7.5%
Cc1nnc(NC(=O)c2cc3ccccc3o2)s1	-17.3%	-3.3%	0.3	1.7	-16.4%	.
COc1ccc(N=C2C(=Nc3ccc(OC)cc3)N(c3ccc(N(C)C)cc3)C(=S)N2c2ccc(OC)cc2)cc1	1.58µM*	?	-24.0	-21.2	2.24µM*	8.1%
Cc1cc(/C=C2\SC(=S)NC2=O)c(C)n1-c1cccc(O)c1	50.1µM*	?	-13.7	-19.1	-31.6%[11.4 µM]	5.1%
O=[N+]([O-])c1ccccc1-c1ccc(C(=S)N2CCCCC2)o1	25.1µM*	50.1µM*	?	?	44.7µM*	8.2%
CC(C)C(NC(=O)c1ccccc1F)C(=O)NCc1ccccc1 (stereo not drawn)	0.2%	-3.6%	6.6	4.6	39.8µM*	-0.7%
CCCCC12CN3CC(C)(CN(C1)C3c1c[nH]c3ccccc13)C2=O (stereo not drawn)	-36.0%	12.4%	.	.	-30.5%	2.3%
CCOC(=O)c1ccc(N2C(=O)c3[nH]nc(-c4ccc(C)cc4)c3C2c2ccc(O)c(OCC)c2)cc1 (stereo not drawn)	.	5.6%	.	.	-29.3%	7.0%
Cc1ccc(NC(=O)CSc2nc3n[nH]c(C)c3c(=N)n2-c2ccccc2C)cc1C	-1.3%	5.3%	.	.	-10.9%	-4.7%
CCC(=NCc1ccc(Cl)c(Cl)c1)c1nc(-c2ccco2)oc1O	12.6µM*	?	?	-20.8	?	10.1%
CCOc1ccc(C2C(=O)N(C3CCCCCC3)CC(=O)N2CCc2ccc(OC)c(OC)c2)cc1OC (stereo not drawn)	-0.5%	20.2%	.	.	-24.2%	7.8%
CC(C)NCCCCOc1ccc(Br)cc1Cl	-2.2%	-19.8%	0.1	.	31.6µM*	6.0%
COc1ccccc1Nc1nc(N)nc(CN2CCOCC2)n1	56.2µM*	52.4%	-10.6	-3.3	-34.8%	4.9%
COc1ccc(OC)c(C(c2nnnn2C2CCCC2)N2CCN(c3ccccc3)CC2)c1 (stereo not drawn)	50.1µM*	-24.4%	-21.9	-4.8	56.2µM*	9.6%
